In PubChem BioAssay (NCATS):
Results filed as inconclusive are left out. The source made the active and inactive calls. Calls follow the shape of the dose curve; as a rule, active = well fitted curve in the direction sought with a large enough effect; inconclusive = small, poorly fitted or top-dose-only effect, or another doubt; inactive = no such curve, though single readings can be large; an effect the other way counts as inactive or inconclusive.

What was measured:
[1] = target: Rap guanine nucleotide exchange factor 3 (Homo sapiens) (UniProt O95398); experiment: Confirmatory qHTS for antagonist of cAMP-regulated guanine nucleotide exchange factor 3 (EPAC1) (AID 1645880); settings: EPAC1 Rap1B-BODIPY-GDP exchange, fluorescence; activity, negative = inhibition: at 115 µM (top of the series); also: nearly all actives have a fitted effect of over 55% in size; also: potency is read from the fitted curve at half-maximal effect;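 as to activity, negative = inhibition: plate controls were DMSO only for no effect and full effect of the ATA control for full effect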
Method in brief: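 Released BODIPY-GDP fluoresces less than Rap1-bound BODIPY-GDP; the signal is followed at 480/540 nm at 5-min intervals over 30 min, after 5 min at room temperature. Reactions contain 100 nM EPAC1, 250 nM RAP1B-BODIPY-GDP and 50 uM GDP; results are normalized to ATA and DMSO.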

[2] = target: Rap guanine nucleotide exchange factor 3 (Homo sapiens) (UniProt O95398); experiment: Confirmatory qHTS for agonist of cAMP-regulated guanine nucleotide exchange factor 3 (EPAC1) (AID 1645881); settings: EPAC1 Rap1B BODIPY-GDP exchange fluorescence; series mostly up to 154 µM; also: nearly all actives have a fitted effect of over 75% in size; also: potency is read from the fitted curve at half-maximal effect;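 as to activation: EPAC1 catalysed release of BODIPY-GDP from Rap1B seen as fluorescence loss; 100% = effect of cAMP agonist control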
[3] = target: Rap guanine nucleotide exchange factor 4 (Homo sapiens) (UniProt Q8WZA2); experiment: Confirmatory qHTS for agonist of cAMP-regulated guanine nucleotide exchange factor 4 (EPAC2) (AID 1645884); settings: EPAC2 GEF activity, Rap1B-BODIPY-GDP fluorescence; series mostly up to 154 µM;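 also: nucleotide exchange releases bodipy-GDP from Rap1 and this lowers its fluorescence; nearly all actives have a fitted effect of over 65% in size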; also: potency is read from the fitted curve at half-maximal effect; as to activation: % is scaled to controls: 0 for no effect and ±100 for the full control effect
[4] = target: Rap guanine nucleotide exchange factor 3 (Homo sapiens) (UniProt O95398); experiment: Counterscreen qHTS for antagonist of cAMP-regulated guanine nucleotide exchange factor 3 (EPAC1) (AID 1645888); settings: Rap1B-BODIPY-GDP nucleotide exchange, fluorescence; series mostly up to 154 µM; also: % of control where 0% means no effect
Method in brief: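 Rap1B–BODIPY-GDP (250 nM) with 50 uM GDP; compounds pin-transferred to 9.74 nM–152 uM final (activator) or from 7.32 nM upwards (inhibitor). Fluorescence Ex/Em 480/540 nm read at 5 and 30 min, then after adding cAMP or buffer, at room temperature.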

Rap guanine nucleotide exchange factor 4 (Homo sapiens), sequence (Q8WZA2 whole entry, looked up): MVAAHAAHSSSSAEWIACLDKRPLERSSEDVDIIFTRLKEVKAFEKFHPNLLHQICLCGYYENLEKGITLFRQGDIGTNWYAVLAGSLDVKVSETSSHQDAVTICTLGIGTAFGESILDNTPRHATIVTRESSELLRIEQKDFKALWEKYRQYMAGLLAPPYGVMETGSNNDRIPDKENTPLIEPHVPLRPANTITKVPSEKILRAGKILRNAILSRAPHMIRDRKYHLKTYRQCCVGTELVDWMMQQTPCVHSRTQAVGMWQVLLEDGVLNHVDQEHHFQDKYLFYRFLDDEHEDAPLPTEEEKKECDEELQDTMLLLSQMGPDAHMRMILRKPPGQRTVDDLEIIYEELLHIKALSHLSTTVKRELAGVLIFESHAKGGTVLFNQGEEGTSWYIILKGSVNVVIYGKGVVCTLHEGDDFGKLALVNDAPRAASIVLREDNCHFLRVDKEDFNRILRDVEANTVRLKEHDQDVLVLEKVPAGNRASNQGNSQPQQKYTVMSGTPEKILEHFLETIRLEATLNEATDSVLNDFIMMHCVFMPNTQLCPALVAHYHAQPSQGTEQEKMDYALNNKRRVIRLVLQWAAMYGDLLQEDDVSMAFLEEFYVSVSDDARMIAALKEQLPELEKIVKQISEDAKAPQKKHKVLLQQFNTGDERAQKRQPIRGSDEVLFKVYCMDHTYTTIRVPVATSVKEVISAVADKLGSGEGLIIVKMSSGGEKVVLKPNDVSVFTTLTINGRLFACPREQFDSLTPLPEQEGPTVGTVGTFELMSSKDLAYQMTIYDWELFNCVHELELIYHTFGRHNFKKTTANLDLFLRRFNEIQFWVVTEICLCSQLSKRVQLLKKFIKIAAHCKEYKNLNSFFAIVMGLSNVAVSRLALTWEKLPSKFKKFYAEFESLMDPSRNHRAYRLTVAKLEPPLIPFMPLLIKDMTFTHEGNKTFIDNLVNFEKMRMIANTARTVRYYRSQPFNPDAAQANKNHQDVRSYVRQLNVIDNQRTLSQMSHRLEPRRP
Rap guanine nucleotide exchange factor 3 (Homo sapiens), sequence (O95398 whole entry, looked up): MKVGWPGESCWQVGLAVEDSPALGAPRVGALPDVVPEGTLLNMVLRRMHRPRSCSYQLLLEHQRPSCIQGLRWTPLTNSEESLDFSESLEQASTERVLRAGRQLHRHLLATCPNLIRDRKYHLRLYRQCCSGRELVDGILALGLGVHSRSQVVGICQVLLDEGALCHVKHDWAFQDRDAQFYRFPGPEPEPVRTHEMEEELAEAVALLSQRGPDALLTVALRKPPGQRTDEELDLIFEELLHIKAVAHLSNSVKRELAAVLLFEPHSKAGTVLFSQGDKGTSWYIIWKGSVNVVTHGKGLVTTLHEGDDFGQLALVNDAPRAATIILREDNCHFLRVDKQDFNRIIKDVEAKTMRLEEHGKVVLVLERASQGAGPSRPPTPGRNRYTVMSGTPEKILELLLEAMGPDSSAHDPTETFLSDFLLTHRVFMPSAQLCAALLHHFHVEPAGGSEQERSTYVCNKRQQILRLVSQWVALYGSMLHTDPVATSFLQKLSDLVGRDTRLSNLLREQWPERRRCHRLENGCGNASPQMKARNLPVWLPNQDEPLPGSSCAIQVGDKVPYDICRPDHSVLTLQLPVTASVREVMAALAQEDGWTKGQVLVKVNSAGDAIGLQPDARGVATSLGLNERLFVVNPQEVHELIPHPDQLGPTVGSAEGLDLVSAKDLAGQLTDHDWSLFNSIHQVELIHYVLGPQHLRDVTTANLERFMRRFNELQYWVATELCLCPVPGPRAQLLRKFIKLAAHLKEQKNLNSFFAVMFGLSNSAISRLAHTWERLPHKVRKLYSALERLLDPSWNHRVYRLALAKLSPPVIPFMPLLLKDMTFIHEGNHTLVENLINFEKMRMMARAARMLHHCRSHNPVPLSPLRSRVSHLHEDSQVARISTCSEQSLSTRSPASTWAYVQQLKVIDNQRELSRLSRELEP

CCn1c(O)c(/C=N/NC(=O)c2ccncc2)c(=O)n(CC)c1=S
active: Potency [2] 35.5 µM | Potency [3] 25.1 µM
inactive: Potency [1] | Potency [4]

Cc1ccc([N+](=O)[O-])cc1NC(=O)c1ccc(-c2ccccc2)cc1
inactive: Potency [1] | Potency [2] | Potency [3] | Potency [4]

N#Cc1c(C(F)(F)F)cc(-c2ccccc2)nc1SCc1nc(N)nc(N2CCOCC2)n1
inactive: Potency [1] | Potency [2] | Potency [3] | Potency [4]

Cc1ccc(S(=O)(=O)Nc2ccc3ccccc3c2[N+](=O)[O-])cc1
active: Potency [1] 75.7 µM
inactive: Potency [2] | Potency [3] | Potency [4]

CSc1nc(C)cc(C)c1S(=O)(=O)c1ccccc1C
inactive: Potency [1] | Potency [2] | activation [3] 8.78% [at 17.1 µM, percent relative to cAMP agonist control] | activity change, negative = inhibition [4] -5.37% [at 30.8 µM]

NC1=C(Cl)C(=O)c2ccc(S(N)(=O)=O)cc2C1=O
active: Potency [1] 75.7 µM
inactive: Potency [2] | Potency [3] | Potency [4]

CCOC(=O)c1ccccc1NC(=O)COC(=O)C(Cc1c[nH]c2ccccc12)NC(C)=O (stereo unspecified)
inactive: Potency [1] | Potency [2] | Potency [3] | Potency [4]

CC(=O)c1ccc(N2CCN(C(=O)/C=C/c3ccc4ccccc4n3)CC2)cc1
active: Potency [3] 89.1 µM
inactive: Potency [1] | Potency [2] | Potency [4]

Cc1cccc(C(=O)Oc2ccc(/C=N/NC(=O)c3cc(O)cc(O)c3)cc2)c1
active: Potency [1] 16.9 µM
inactive: Potency [2] | Potency [3] | Potency [4]

O=C(O)c1ccc(/C=N/Nc2cccc(C(F)(F)F)c2)cc1
inactive: Potency [1] | Potency [2] | Potency [3] | Potency [4]

CN1OC[C@@H]2CN(Cc3ccc(Cl)cc3)[C@H](c3ccc(-n4ccnc4)cc3)C[C@@H]21
inactive: Potency [1] | Potency [2] | activation [3] 4.62% [at 17.1 µM, percent relative to cAMP agonist control] | activity change, negative = inhibition [4] 1.17% [at 30.8 µM]

COCCN(C(=O)c1cc2c(s1)CCCCC2)c1c(N)n(Cc2ccccc2)c(=O)[nH]c1=O
inactive: Potency [1] | Potency [2] | Potency [3] | Potency [4]

COc1cc(/C=C2\C(=O)N(c3cccc(C(=O)O)c3)N=C2C)ccc1OCc1ccccc1
active: Potency [1] 37.9 µM
inactive: Potency [2] | Potency [3] | Potency [4]

CCOC(=O)c1c(NC(=O)CSc2nc3ccc(C)cc3[nH]2)sc2c1CC(C)(C)NC2(C)C
inactive: Potency [1] | Potency [2] | Potency [3] | Potency [4]

CC(=O)c1ccc(N2CCN(C(=O)c3cc(-c4cccnc4)nc4ccc(Br)cc34)CC2)cc1
inactive: Potency [1] | Potency [2] | Potency [3] | Potency [4]

O=c1[nH]nc(CNc2ccc(O)cc2)c2ccccc12
inactive: Potency [1] | Potency [2] | Potency [3] | Potency [4]

Cc1cc(C)c2nc(N3C(=O)C(O)=C(C(=O)c4ccco4)C3c3ccc(O)cc3)sc2c1 (stereo unspecified)
active: Potency [1] 37.9 µM
inactive: Potency [2] | Potency [3] | Potency [4]

CCOc1ccc(-n2c(SCC(=O)Nc3ccc(F)cc3)nc3c([nH]c4ccccc43)c2=O)cc1
inactive: Potency [1] | Potency [2] | Potency [3] | Potency [4]

O=C1/C(=C\c2cc([N+](=O)[O-])ccc2O)SC(=S)N1Cc1ccc(Cl)cc1
inactive: Potency [2] | Potency [3] | Potency [4]
active: Potency [1] 75.7 µM

Cc1cc(NC(=O)COC(=O)C(C)Oc2ccc(Cl)cc2Cl)no1 (stereo unspecified)
inactive: Potency [1] | Potency [2] | Potency [3] | Potency [4]

CN(Cc1ccnc2ccccc12)C(=O)C1CCC(=O)N(Cc2ccccc2F)C1 (stereo unspecified)
inactive: Potency [1] | Potency [2] | Potency [3] | Potency [4]

CC1=CC(C)(C)N(C(=O)c2ccc(F)cc2)c2cc3c(cc21)OCO3
inactive: Potency [1] | Potency [2] | Potency [3] | Potency [4]

O=C(c1sc2cc(F)ccc2c1Cl)N1CCN(c2ccccc2)CC1
inactive: Potency [1] | Potency [2] | Potency [3] | Potency [4]

Cc1nc(-c2ccc(C(=O)Nc3cccc(Br)c3)cc2)cs1
inactive: Potency [1] | Potency [2] | Potency [3] | Potency [4]

COC(C(=O)Nc1ccc(Br)cc1F)c1ccccc1 (stereo unspecified)
inactive: Potency [1] | Potency [2] | Potency [3] | Potency [4]

CCOC(=O)CC1C(=O)NCCN1C(=O)c1cccc(C(F)(F)F)c1 (stereo unspecified)
inactive: Potency [1] | Potency [2] | Potency [3] | Potency [4]

COc1ccc(Br)cc1CNc1ccc(O)cc1
inactive: Potency [1] | Potency [2] | Potency [3] | Potency [4]

COc1ccc(NC(=O)COC(=O)c2ccc(S(=O)(=O)N(C)c3ccccc3OC)cc2)cc1OC
inactive: Potency [1] | Potency [2] | Potency [3] | Potency [4]

CC(=O)N1CCc2c(sc(NC(=O)CS(=O)(=O)c3ccc(F)cc3)c2C(N)=O)C1
inactive: Potency [1] | Potency [2] | Potency [3] | Potency [4]
